Shown are actives, neighbours in structure and some others; about 7.3% of the full set was active somewhere.
ELG1 genotoxic: genotoxicity induction in ELG1-luciferase HEK293T cells; HEK293T ELG1-luciferase reporter, luminescence, 16 h; Potency, µM (doses to about 46 µM), for inactives: at the highest dose activity change, positive = activation, most hits filed as activators; AID 504466; 330,000 tested, 1.3% active; further: % of control where 0% means no effect; nearly all actives have a fitted effect of over 60% in size
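Screening used a luciferase reporter fused to human ELG1 in HEK293T cells. Luminescence was read on a CCD plate imager after 16 hr exposure and 30 min ONE-Glo incubation.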
Rab9 prom act: Rab9 promoter activation | Huh7 Rab9 promoter-luciferase reporter, luminescence, 24 h | Potency, µM (titrated, usually from 9.22 µM), for the others: at the top dose activation, negative = inhibition, usual class: activators | 320,000 tested, 2.8% active; further: % of control where 0% means no effect; nearly all actives have a fitted effect of over 60% in size
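Luminescence from Amplite-detected luciferase (10 minutes, ambient) reports Rab9 promoter activation. Before that, stable Rab9-luciferase Huh7 cells (1500/well, reduced-serum OP-MEM I plus 10% FBS) were exposed to compound for 24 hours at 37C.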
NPC1 promoter act: activates the NPC1 promoter | Huh7 NPC1 promoter luciferase reporter, 24 h | Potency, µM (highest dose often 9.22 µM), without a hit: at the highest dose activation, usual class: activators | 320,000 tested, 2.4% active | AID 485313; further: % of control where 0% means no effect; nearly all actives have a fitted effect of over 60% in size
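Stable NPC1-promoter luciferase Huh7 line; cpd (DMSO) 24 h, 37 °C, 5% CO2; Amplite luciferase reagent 10 min RT; luminescence readout. qHTS format.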
uPA generation: cell surface uPA generation inhibition. Potency, µM (series often up to 38.3 µM), for the others: at the top dose activity change, negative = inhibition, usual class: inhibitors. cell surface uPA generation assay, qHTS. 330,000 tested, 0.31% active; active means well fitted inhibition curve with a large enough effect; inconclusive means small, poorly fitted or top-dose-only effect; inactive means no such curve, though single readings can be large or run the other way; tested in mouse RAW 264.7 cells; further: on the % scale 0 is the no-effect control and ±100 the full control effect; nearly all actives have a fitted effect of over 55% in size
SMN2 splice up: enhancers of SMN2 splice variant expression; HEK293 SMN2-luciferase splicing reporter, luminescence, 30-36 h; Potency, µM (top dose mostly 46.1 µM), for inactives: at the top dose activity change, positive = activation, most hits filed as activators; 210,000 tested, 2.8% active; AID 1458; further: % of control where 0% means no effect; nearly all actives have a fitted effect of over 55% in size
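qHTS luciferase splicing reporter: luminescence rises when SMN2 exon 7 is included in transfected HEK293 cells. Compound exposure lasted 30-36 h at 37C, with 4.5 mM final sodium butyrate as control, followed by a ONE-Glo read.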
FLuc modulator: counter-screen for miR-21 project: firefly luciferase inhibitors or activators | 360,000 tested, 6.9% active | Potency, µM (series often up to 57.5 µM), for the others: at the highest dose activity change, negative = inhibition, hits mostly inhibitors | purified FLuc, Km substrates, luminescence inhibition;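 further: plate controls were vehicle for no effect and reference inhibitor for full effect; nearly all actives have a fitted effect of over 55% in size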
Target sequence (P08659 whole entry, looked up): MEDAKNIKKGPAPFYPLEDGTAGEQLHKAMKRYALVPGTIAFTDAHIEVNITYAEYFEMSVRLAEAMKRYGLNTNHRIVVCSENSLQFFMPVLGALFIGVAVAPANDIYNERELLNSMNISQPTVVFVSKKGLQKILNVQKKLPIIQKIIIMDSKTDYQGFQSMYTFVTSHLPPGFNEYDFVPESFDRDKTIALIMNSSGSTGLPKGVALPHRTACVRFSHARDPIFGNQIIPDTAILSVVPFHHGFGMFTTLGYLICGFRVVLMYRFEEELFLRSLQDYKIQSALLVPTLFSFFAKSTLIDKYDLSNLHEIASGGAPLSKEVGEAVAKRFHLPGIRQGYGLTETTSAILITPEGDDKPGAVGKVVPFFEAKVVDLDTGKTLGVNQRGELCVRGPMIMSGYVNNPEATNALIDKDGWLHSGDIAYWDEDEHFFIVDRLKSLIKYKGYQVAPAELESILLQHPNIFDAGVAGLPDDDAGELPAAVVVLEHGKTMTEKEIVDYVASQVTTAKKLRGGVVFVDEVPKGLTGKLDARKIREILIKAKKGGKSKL
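Purified P. pyralis luciferase, 10 nM final, with Km-level 10 uM D-luciferin and 10 uM ATP in 50 mM Tris acetate pH 7.5, 10 mM Mg acetate, 0.01% Tween-20, 0.05% BSA; 6-point qHTS titration about 60 µM downward; luminescence read.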
* hit, by the source's call; ? = inconclusive; / = not tested or not shown; [ ] = another dose, or the depositor's remark. Unless noted, the call rests on the fitted dose curve; in most records, active means well fitted curve in the direction sought with a large enough effect; inconclusive means small, poorly fitted or top-dose-only effect, or another doubt; inactive means no such curve, though single readings can be large; an effect the other way counts as inactive or inconclusive. Potency means the concentration at half of the fitted maximal effect.

SMILES	ELG1 genotoxic	Rab9 prom act	NPC1 promoter act	uPA generation	SMN2 splice up	FLuc modulator
CC(C)=CCN1CCN(Cc2cnc(N3CCOCC3)s2)CC1CCO (stereo not given)	?	2.8µM*	3.2µM*	0%	/	2.1µM*
Cc1ccc(OCC(=O)N/N=C2\CCOc3c(C)cccc32)cc1	-3%	-2%	6%	/	-13%	?
COC(=O)c1ccc(NC(=O)C2CCN(C(=O)c3ccc(F)cc3)CC2)cc1	/	/	/	/	-16%	5%
O=C(O)c1ccc(-c2nc(-c3ccc(Cl)c(Cl)c3)cs2)cc1	0%	?	3.2µM*	23%	129%	13µM*
CCOc1ccc(C(=O)Nc2cc(S(=O)(=O)Nc3ccccc3Cl)ccc2N2CCOCC2)cc1	-2%	-1%	0%	-1%	5%	1%
COc1cccc(C(=O)Nc2ccc(-c3cn4cccnc4n3)cc2)c1OC	/	/	/	/	-10%	-6%
COc1ccc(-c2nc(C)c(C(C)=O)n2O)cc1	10%	0%	3%	-4%	7%	?
O=C(Nc1nc2ccccc2s1)c1ccccc1	1µM*	0.45µM*	1µM*	?	3.5µM*	1.7µM*
Cn1ccc(C(=O)Nc2ccc3c(c2)OCCO3)n1	5.8µM*	0.71µM*	0.89µM*	?	/	?
O=C(NCC1COc2ccccc2O1)c1ccc(Cl)cc1 (stereo not given)	12µM*	2.5µM*	3.5µM*	0%	14µM*	7.6µM*
CC1=NOC(=O)/C1=C\c1ccc(-c2ccc(Br)cc2)o1	-3%	-3%	-11%	-6%	-41%	8.5µM*
Cc1cccc(Nc2nc(-c3ccc(O)c(O)c3)cs2)n1	?	-2%	-9%	-10%	/	21µM*
CCN(CC)CCNC(=O)c1ccc(NC(=O)c2ccc(F)cc2F)cc1	-6%	-3%	8%	3%	5%	-3%
COc1ccc(NC(=O)CSc2nc3ccccc3n2CC(=O)Nc2cccc(C)c2C)cc1	/	/	/	/	/	2%
COc1ccc(C)cc1NC(=O)C1CCC(CNc2c(N3CCOCC3)c(=O)c2=O)CC1 (stereo not given)	-1%	-7%	-1%	12%	8%	1%
O=C(O)CCN1C(=O)C2C3C=CC(C3)C2C1=O (stereo not given)	11%	3%	8%	3%	5%	7%
CCCCNC(=S)Nc1ccc(SC(F)F)cc1	-1%	19%	10%	-25%	10%	17µM*
Cc1ccc(C(=O)NCCc2csc(C)n2)cc1	18µM*	3.2µM*	?	-117%	14µM*	9.5µM*
CC(C)Oc1ccc(CNC(=O)c2ccc3c(c2)N(C)C(=O)C2CCCCN32)cc1 (stereo not given)	/	/	/	/	/	-15%
Cc1cc(NC(NC(=O)c2ccco2)(C(F)(F)F)C(F)(F)F)no1	1%	13%	15%	-1%	13%	-2%
Cc1c(C(=O)NCc2ccc(F)cc2)oc2ccc(S(=O)(=O)N3CCCCC3)cc12	/	/	/	/	/	-2%
Cc1cccc(C(=O)Nc2ccc(-c3nc4cc(C(C)C)ccc4o3)cc2)c1	/	/	/	/	-3%	?
O=C(Nc1ccc(S(=O)(=O)Nc2ncccn2)cc1)c1ccccc1NS(=O)(=O)c1ccc(F)cc1	0%	-5%	-10%	-6%	-7%	?
COc1ccc(Cl)cc1NC(=O)c1cc(S(=O)(=O)N(C)Cc2ccccc2)ccc1F	/	/	/	/	/	-9%
O=C(NC1CCCC1)C(c1ccc(F)cc1)N(Cc1ccccc1)C(=O)c1csnn1 (stereo not given)	-5%	3%	12%	-6%	/	0%
SMILES	ELG1 genotoxic	Rab9 prom act	NPC1 promoter act	uPA generation	SMN2 splice up	FLuc modulator
Cc1cccc(C(=O)Nc2cc(C)ccc2NC(=O)COc2ccccc2)c1	-5%	-3%	2%	-1%	-7%	1%
COC(=O)c1sc(NC(=O)c2cc(-c3ccccc3)nc3ccccc23)c(C#N)c1C	-3%	-30%	-33%	-12%	-91%	?
O=c1c2ccccc2nc2ccc(NCc3cccs3)nn12	-20%	1.6µM*	3.5µM*	-16%	16µM*	8.5µM*
O=C(CN1C(=O)CCc2cc(S(=O)(=O)N3CCOCC3)ccc21)NCc1ccc(Cl)cc1	/	/	/	/	/	4%
CCc1ccc(NC(=S)N2CCC(NC(=O)c3ccccc3)CC2)cc1	-4%	-1%	2%	-3%	/	1%
COc1cccc2sc3ccc(C#Cc4ccc(N)cc4)cc3c(=O)c12	?	2.5µM*	3.5µM*	-12%	/	4.8µM*
COC(=O)Nc1nnc(-c2ccc(OC)cc2)s1	16µM*	2.8µM*	2.5µM*	-9%	/	8.5µM*
COc1ncc2nc(-c3cccs3)c(=O)n(-c3ccccc3)c2n1	/	/	/	/	2%	/
CC(C)COc1ncnc2c1sc1nc3c(cc12)COC(C)(C)C3	?	3.2µM*	4µM*	/	/	24µM*
CN=c1scc(C)n1/N=C/c1ccc2c(c1)OCO2	0.65µM*	0.35µM*	0.71µM*	-10%	4.5µM*	1.3µM*
COc1ccc(NC(=O)c2ccccc2F)cc1Cl	9.2µM*	2.2µM*	2.2µM*	-7%	?	9.5µM*
O=C(CCSc1ccccc1)N1CCOCC1	8.2µM*	2.8µM*	2.8µM*	2%	13µM*	19µM*
CN(C)S(=O)(=O)c1cccc(NC(=O)c2cc3ccccc3o2)c1	6%	?	30%	-3%	3%	8.5µM*
O=[N+]([O-])c1ccc(O)c(-c2nn[nH]n2)c1	?	27%	13%	4%	-3%	27µM*
C=CCOc1c(CNc2ccc(C(=O)O)cc2)cccc1OCC	18%	?	?	/	?	21µM*
Cc1ccccc1CN1CCC(n2nccc2NC(=O)c2ccc3c(c2)OCO3)CC1	?	21%	?	-16%	/	19µM*
COCCn1c(C)cc(C(=O)COC(=O)CCS(=O)(=O)c2ccc(C)cc2)c1C	19%	1%	1%	1%	/	?
Cc1cc(C(=O)CSc2cccc[n+]2[O-])c(C)n1-c1ccc(OC(F)F)cc1	8%	?	?	-9%	/	15µM*
CC1(C)CC(=O)C(CO)=C(c2cccc3ccccc23)C1=O	-2%	-6%	9%	14%	/	4%
Cc1cccc(C)c1Nc1oc(-c2ccccc2)nc1-c1ccccc1F	/	/	/	/	29%	/
Nc1nc(N2CCN(C(=O)c3ccco3)CC2)nc2ccccc12	13%	?	27%	-1%	13µM*	19µM*
CCCNC(=O)c1noc2c1CCc1ccccc1-2	?	?	?	?	16µM*	19µM*
CCOc1ccc(C(=O)Cc2ccccc2)cc1	/	/	/	0%	/	/
O=C(Nc1ccccc1F)c1nc(SCc2ccc(F)cc2)ncc1Cl	/	/	/	/	2%	5%
CCN(CC)c1ccc(/C=N/NC(=O)c2ccc3c(c2)OCCO3)cc1	4%	0%	15%	?	/	7.6µM*
